Screens deposited in PubChem BioAssay by Broad Institute.
DUX4 txn inh: DUX4-mediated transcription inhibition | 293T-iDUX4 ZSCAN4-Gaussia luciferase reporter, 24 h; stronger effect = lower value | activity change, negative = inhibition, % (concentration not given with the values) | 37,000 compounds, 0.8% hits | AID 1224904;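 active means mean inhibition of at least 10% in the main channel, exceeding the control channel by a set limit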;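 further: 0% = median of neutral control wells and -100% = median of positive control wells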
The depositor's hits bear a star; ! = a repeat was not active. Shown is part of a subset that was picked to be rich in hits.

SMILES	DUX4 txn inh
c1cncc(-c2ccc(C3[C@@H]4CN(Cc5ccc6c(c5)OCO6)C[C@H]3N4)cc2)c1 (some centres undefined)	-34*!
COc1ccc2c3c(n(C)c2c1)[C@@H](CO)NCC31CN(Cc2ccc(-c3ccccn3)cc2)C1	-3
O=C(c1ccc(F)cc1)N1CC[C@H]2[C@H](CO)Nc3ccc(C#Cc4ccccc4F)cc3[C@H]21	0
O=C(Nc1cccc(Cl)c1)N1[C@@H]2CNC[C@H]1C2c1ccc(-c2ccccc2)cc1 (some centres undefined)	10
C[C@@H](NC(=O)C[C@H]1CC[C@H]2[C@@H](COC[C@@H](O)CN2Cc2cc(F)ccc2F)O1)c1ccccc1	1
COCC#Cc1ccc([C@@H]2[C@H]3CN(Cc4ccccc4F)CCCCN3[C@H]2CO)cc1	1
COc1cccc(CNC(=O)C[C@H]2C=C[C@@H](NC(=O)C3CCOCC3)[C@@H](CO)O2)c1	5
CC=Cc1ccc2n(c1=O)C[C@@H]1[C@@H](CO)[C@H](C(=O)N3CCCCC3)N(Cc3ccccc3)[C@H]21 (mixture of isomers)	4
CN(C)C(=O)c1ccc(-c2ccc(C3[C@@H]4CN(Cc5nccs5)C[C@H]3N4)cc2)cc1 (some centres undefined)	-1
O=C1N[C@H](Cc2ccccc2)COCc2cn(nn2)CC[C@@H]1Cc1cccc(F)c1	-6
CN(C)C(=O)c1cccc(-c2ccc(C3[C@@H]4CN(C(=O)Nc5ccccc5F)C[C@H]3N4)cc2)c1 (some centres undefined)	3
CN(C)C(=O)c1cccc(-c2ccc(C3[C@H]4CNC[C@@H]3N4Cc3ccc4c(c3)OCO4)cc2)c1 (some centres undefined)	8
COCC(=O)NC[C@@H]1[C@@H](c2ccc(C3=CCCC3)cc2)[C@H](CO)N1C(=O)C1CC1	-1
O=C(c1ccc(F)cc1)N1CC[C@@H]2[C@H]1c1cc(C#Cc3ccc(F)cc3)ccc1N[C@@H]2CO	3
C[C@@H]1CN([C@H](C)CO)C(=O)c2ccccc2-c2ccccc2CO[C@@H]1CN(C)Cc1ccc(Cl)c(Cl)c1	-52*
C[C@@H]1CN([C@@H](C)CO)C(=O)c2c(c3ccccc3n2C)-c2ccccc2CO[C@@H]1CN(C)C(=O)c1ccncc1	1
CCc1csc(N2[C@H](C#N)[C@H](c3ccccc3-c3ccc(F)cc3)[C@H]2CO)n1	-9
CO[C@H]1CN(C)C(=O)c2cc(C#N)ccc2OC[C@H]2O[C@H](CC[C@H]2OC)CCN(C)C(=O)[C@@H]1C	-1
Cc1cccc(S(=O)(=O)N2C[C@@H]3N[C@H](C2)C3c2ccc(-c3cncnc3)cc2)c1 (some centres undefined)	-4
CCCC(=O)N1CCC2(CC1)CN(Cc1nccs1)[C@H](CO)c1[nH]c3cc(OC)ccc3c12	-1
C[C@H]1CN([C@@H](C)CO)S(=O)(=O)c2ccc(C#CC3(O)CCCC3)cc2O[C@H]1CN(C)C(=O)c1cccnc1	-3
COc1ccc2c3c([nH]c2c1)[C@H](CO)N(Cc1cc(F)ccc1F)CC31CN(C(=O)C2CCC2)C1	-74*
COc1ccccc1-c1ccc(C2[C@@H]3CN(S(=O)(=O)c4ccc(C)cc4)C[C@H]2N3)cc1 (some centres undefined)	-34*!
CO[C@H]1CC[C@@H]2CCN(C)C(=O)CCCN(C)C(=O)c3cccc(C#N)c3OC[C@H]1O2	5
O=C(C[C@@H]1CC[C@@H]2[C@H](COC[C@@H](O)CN2C(=O)c2ccccc2F)O1)N1CCN(c2ccccc2)CC1	4
SMILES	DUX4 txn inh
CN1c2ccc(-c3cccc(F)c3)cc2[C@H]2[C@H](CCN2C(=O)c2ccncc2)[C@@H]1CO	-1
O=C(C1CCCC1)N1CC2(C1)[C@@H](c1ccccc1)[C@@H](CO)N2Cc1ccc(Cl)cc1	-8
N#Cc1ccc(-c2ccc(C3[C@@H]4CN(C(=O)c5ccncc5)C[C@H]3N4)cc2)cc1 (some centres undefined)	-6
COCC#Cc1ccc([C@@H]2[C@@H](CO)N3CCCCN(Cc4cccnc4)C[C@H]23)cc1	9
N#Cc1ccc(-c2ccc([C@@H]3[C@@H]4CN(Cc5cocn5)C[C@H]3N4)cc2)cc1	-75*
CC(=O)N1CC[C@@H]2[C@@H](CO)Nc3ccc(C#Cc4cccnc4)cc3[C@@H]21	5
CCN1[C@@H]2c3ccc(-c4ccncc4)c(=O)n3C[C@@H]2[C@@H](CO)[C@@H]1C(=O)NCCc1cn(C)cn1	1
COc1ccc(CN2CC3(C2)CN(C(=O)Nc2ccc(F)cc2)[C@@H](CO)c2[nH]c4cc(OC)ccc4c23)cc1	-39*
O=C(c1cccc(F)c1)N1CCCCN2[C@H](C1)[C@@H](c1ccc(/C=C/c3ccccc3)cc1)[C@@H]2CO	-41*
CN1c2ccc(-c3cccc(F)c3)cc2[C@H]2[C@H](CCN2C(=O)c2ccccc2F)[C@H]1CO	-45*
OC[C@H]1[C@@H](c2ccc(C#Cc3cccnc3)cc2)[C@@H]2CN(Cc3ccccc3F)CCCCN12	-51*
Cc1ccccc1S(=O)(=O)N1C[C@@H]2N[C@H](C1)C2c1ccc(-c2ccc(C#N)cc2)cc1 (some centres undefined)	-69*!
COc1cccc(-c2ccc3c(c2)O[C@@H](CN(C)C(=O)C2CCOCC2)[C@H](C)CN([C@@H](C)CO)S3(=O)=O)c1	1
CCNC[C@@H]1[C@@H](c2ccc(C#Cc3ccccn3)cc2)[C@@H](CO)N1C(=O)C1CC1	-3
C/C=C/c1ccc2c(c1)[C@@H]1[C@@H](CCN1C(=O)c1cnccn1)[C@H](CO)N2	10
O=C(C[C@H]1CC[C@@H]2[C@H](COC[C@@H](O)CN2C(=O)Nc2ccccc2)O1)NCCc1ccncc1	14
C/C=C/c1ccc(C2[C@H]3CNC[C@@H]2N3S(=O)(=O)c2ccccc2C)cc1 (some centres undefined)	13
COc1ccc(-c2ccc3c(c2)[C@@H]2[C@@H](CCN2C(=O)C2CCCCC2)[C@H](CO)N3C)cc1	4
Cc1cccc(S(=O)(=O)N2CCCCN3[C@H](C2)[C@H](c2ccc(C#C[C@@H](C)O)cc2)[C@@H]3CO)c1	4
C[C@@H]1CN([C@H](C)CO)C(=O)c2c(c3ccccc3n2C)-c2ccccc2CO[C@@H]1CN(C)C(=O)Nc1ccccc1C(F)(F)F	-1
C/C=C/c1ccc(C2[C@@H]3CN(Cc4ccc5c(c4)OCO5)C[C@H]2N3)cc1 (some centres undefined)	-10
CC(=O)N(C)C[C@@H]1OCc2ccccc2-c2c(n(C)c3ccccc23)C(=O)N([C@@H](C)CO)C[C@H]1C	17
COCC(=O)Nc1ccc2c(c1)C(=O)N(C)[C@H]1CC[C@H](CC(=O)NC3Cc4ccccc4C3)O[C@H]1CO2	2
CCCNC(=O)[C@H]1[C@H](CO)[C@H]2Cn3c(ccc(C4=CCCCC4)c3=O)[C@H]2N1C(=O)c1cnccn1	13
C[C@@H]1CN([C@@H](C)CO)C(=O)c2c(c3ccccc3n2C)-c2ccccc2CO[C@@H]1CN(C)C(=O)c1cc(Cl)cc(Cl)c1	-42*
C[C@@H](O)C#Cc1ccc([C@H]2[C@@H](CO)N3CCCCN(C(=O)c4ccc5c(c4)OCO5)C[C@H]23)cc1	-32*
O=C(CCN1CCCCC1)NCC[C@H]1CC[C@H](NC(=O)C2CCOCC2)[C@H](CO)O1	4
C[C@H](CO)N1C[C@H](C)[C@H](CN(C)Cc2cccnc2)Oc2ncc(-c3ccc(C#N)cc3)cc2C1=O	-2
CC(C)NC(=O)N1C[C@H]2[C@@H](c3ccccc31)[C@@H](CO)N2C(=O)Nc1ccccc1	-1
C[C@@H]1CN([C@H](C)CO)C(=O)CCCn2nncc2CO[C@@H]1CN(C)S(=O)(=O)c1ccc(-c2ccccc2)cc1	-2
